Results as given in PubChem BioAssay (NCATS).
Calls of active or inactive are those of the source. The rule behind the calls is not given here.

Settings: Ebola virus entry assay, blue channel fluorescence

Question: Which AC50 does the source give for `O=C1NCCN1CCN1CCC(c2cn(-c3ccc(F)cc3)c3ccc(Cl)cc23)CC1` here?
Answer: Its AC50 is 0.891 µM (active).

Question: Which AC50 does the source give for `OC(CCCN1CCCCC1)(c1ccccc1)c1ccccc1` here?
Answer: The AC50 was 10 µM (active).

Question: Which AC50 does the source give for `CCN(CC)CCOC(=O)C(c1ccccc1)C1CCCCC1` (centres undefined) here?
Answer: Its AC50 is 2.82 µM (active).

Question: For `CCOC(=O)C1=C(C)NC(C)=C(C(=O)OCC)C1c1ccccc1/C=C/C(=O)OC(C)(C)C`, which outcome is on record?
Answer: Its outcome is “inactive”.

Question: Which AC50 does the source give for `COc1cccc(N(C)C(=S)Oc2ccc3c(c2)CCCC3)n1` here?
Answer: The AC50 was 17.8 µM (active).

Question: Which AC50 does the source give for `CCCOC(C(=O)OC1CCN(C)CC1)(c1ccccc1)c1ccccc1` here?
Answer: Its AC50 is 7.94 µM (active).

Question: With `COc1ccc(CCN(C)CCCC(C#N)(c2cc(OC)c(OC)c(OC)c2)C(C)C)cc1OC` (centres undefined) as the compound, how does the AC50 read?
Answer: Its AC50 is 15.8 µM (active).

Question: Which AC50 does the source give for `NCc1ccccc1Sc1ccccc1CO` here?
Answer: Its AC50 is 39.8 µM (active).

Question: For `Cc1nc2n(c(=O)c1CCN1CCC(C(=O)c3ccc(F)cc3)CC1)CCS2`, which outcome is on record?
Answer: The outcome was “inactive”.

Question: Which AC50 does the source give for `COc1ccccc1N1CCN(CC(O)COc2cccc3ccccc23)CC1` (centres undefined) here?
Answer: Its AC50 is 28.2 µM (active).

Question: For `CC[n+]1c(-c2ccccc2)c2cc(N)ccc2c2ccc(N)cc21`, which AC50 is on record?
Answer: The AC50 was 28.2 µM (active).

Question: With `Nc1c2c(nc3c1CCC3)CCCC2` as the compound, how does the AC50 read?
Answer: The AC50 was 28.2 µM (active).

Question: For `CC(=O)SC[C@@H](Cc1ccccc1)C(=O)NCC(=O)OCc1ccccc1`, which AC50 is on record?
Answer: The AC50 was 28.2 µM (active).

Question: With `C=C1c2cccc(O)c2C(O)=C2C(=O)[C@]3(O)C(O)=C(C(N)=O)C(=O)[C@@H](N(C)C)[C@@H]3[C@@H](O)[C@H]12` as the compound, how does the AC50 read?
Answer: The AC50 was 7.08 µM (active).

Question: Which outcome does the source give for `CSc1ccc(/C=C2/C(C)=C(CC(=O)O)c3cc(F)ccc32)cc1` here?
Answer: The outcome was “inactive”.

Question: With `CN1CCC(=C2c3ccccc3CCc3sccc32)CC1` as the compound, how does the AC50 read?
Answer: The AC50 was 8.91 µM (active).

Question: For `C[C@@H]1CN(CCCn2c3ccccc3c3ccccc32)C[C@H](C)N1`, which AC50 is on record?
Answer: Its AC50 is 3.16 µM (active).

Question: For `COc1ccc2c(c1)c(CC(=O)OCC(=O)O)c(C)n2C(=O)c1ccc(Cl)cc1`, which outcome is on record?
Answer: Its outcome is “inactive”.

Question: For `CC(C)(C)c1ccc(C(=O)CCCN2CCC(OC(c3ccccc3)c3ccccc3)CC2)cc1`, which AC50 is on record?
Answer: Its AC50 is 7.94 µM (active).

Question: Which AC50 does the source give for `CCN(CC)CCOCCOC(=O)C1(c2ccccc2)CCCC1` here?
Answer: The AC50 was 10 µM (active).

Question: For `COc1cc(C(=O)OCCCN2CCCN(CCCOC(=O)c3cc(OC)c(OC)c(OC)c3)CC2)cc(OC)c1OC`, which AC50 is on record?
Answer: The AC50 was 17.8 µM (active).

Question: With `CN1CCC(=C2c3ccccc3CC(=O)c3sccc32)CC1` as the compound, how does the AC50 read?
Answer: The AC50 was 31.6 µM (active).

Question: For `CCCCNc1ccc(C(=O)OCCN(CC)CC)cc1`, which AC50 is on record?
Answer: Its AC50 is 39.8 µM (active).

Question: With `CN1CCC(OC(c2ccccc2)c2ccccc2)CC1` as the compound, how does the AC50 read?
Answer: The AC50 was 14.1 µM (active).

Question: For `CC[C@]12CCCN3CCc4c(n(c5ccccc45)C(=O)C1)[C@@H]32`, which AC50 is on record?
Answer: Its AC50 is 28.2 µM (active).

Question: Which AC50 does the source give for `CN1C[C@H](C(=O)N[C@]2(C)O[C@@]3(O)[C@@H]4CCCN4C(=O)[C@H](Cc4ccccc4)N3C2=O)C[C@@H]2c3cccc4[nH]cc(c34)C[C@H]21` here?
Answer: Its AC50 is 28.2 µM (active).

Question: With `CN(CCCN1c2ccccc2CCc2ccccc21)CC(=O)c1ccc(Cl)cc1` as the compound, how does the AC50 read?
Answer: Its AC50 is 22.4 µM (active).

Question: For `CCCCCCCCNC(C)C(O)c1ccc(SC(C)C)cc1` (centres undefined), which AC50 is on record?
Answer: Its AC50 is 14.1 µM (active).

Question: With `CCCCCCCCCCOCC(O)CN` (centres undefined) as the compound, how does the AC50 read?
Answer: Its AC50 is 4.47 µM (active).

Question: For `CCCCCCCCCCCCCCCC[n+]1ccccc1`, which AC50 is on record?
Answer: The AC50 was 20 µM (active).

Question: For `CC1=C(CC(=O)O)c2cc(F)ccc2/C1=C\c1ccc(S(C)=O)cc1` (centres undefined), which outcome is on record?
Answer: The outcome was “inactive”.

Question: Which AC50 does the source give for `Cc1ccc2c(Br)cc(Br)c(O)c2n1` here?
Answer: The AC50 was 35.5 µM (active).

Question: For `CCC(=O)O[C@]1(C(=O)CCl)[C@@H](C)C[C@H]2[C@@H]3CCC4=CC(=O)C=C[C@]4(C)[C@@]3(F)[C@@H](O)C[C@@]21C`, which AC50 is on record?
Answer: The AC50 was 31.6 µM (active).

Question: With `NC(=NCCCCCCN=C(N)/N=C(\N)Nc1ccc(Cl)cc1)/N=C(\N)Nc1ccc(Cl)cc1` as the compound, how does the AC50 read?
Answer: Its AC50 is 39.8 µM (active).

Question: With `O=C(OCC(O)CO)c1ccccc1Nc1ccnc2cc(Cl)ccc12` (centres undefined) as the compound, how does the AC50 read?
Answer: The AC50 was 39.8 µM (active).

Question: For `Cc1oc(-c2ccccc2)nc1CCC(=O)c1ccc(CC2SC(=O)NC2=O)cc1` (centres undefined), which outcome is on record?
Answer: Its outcome is “inactive”.

Question: For `OC(C#CCN1CCCC1)(c1ccccc1)c1ccccc1`, which AC50 is on record?
Answer: The AC50 was 39.8 µM (active).

Question: With `CC(NCCC(c1ccccc1)c1ccccc1)c1ccccc1` (centres undefined) as the compound, how does the AC50 read?
Answer: The AC50 was 2 µM (active).

Question: Which AC50 does the source give for `C=CCc1ccccc1OCC(O)CNC(C)C` (centres undefined) here?
Answer: The AC50 was 28.2 µM (active).
